We go through 40 molecules from PubChem BioAssay.

Molecules are shown by their SMILES. The source made the active and inactive calls. The rule behind the calls is not given here.

A short description of the experiment: inhibition of Brca1/Bard1 split-luciferase complementation, confirmation, counter-screen for Mdm2/MdmX interaction inhibitor project, luminescence, single concentration (AID 504668). The settings on record: Brca1/Bard1 bimolecular luciferase complementation counterscreen, at 8 µM, hits give high values.
As for `CN1CCN(c2cc(N3CCN(C(=O)c4ccco4)CC3)c3c4c(onc24)-c2ccccc2C3=O)CC1`, the inhibition is 24.3% (active). Then `CCOc1ccc(C(=O)N/N=C(\c2ccccc2)c2ccccn2)cc1`, with 30.1% (active); and `CN1CCN(C(=O)CCCN2C(=O)/C(=C/c3cccc(Br)c3)SC2=S)CC1`, with 29.2% (active); and `COc1ccc(-c2nc(CN3CCN(c4cc(C)nc(C)c4)CC3)c(C)o2)c2ccccc12`, with 34.4% (active). Take `O=C(c1ccc(Br)cc1)C(CN1CCOCC1)c1ccccc1` (stereo not given): the inhibition is 24.6% (active). Then `O=C(CN1C(=O)/C(=C/c2ccccc2)SC1=S)N1CCN(CCc2ccccn2)CC1`, with 24.3% (active). Then `CC(=O)NC(c1cccs1)c1cc(F)c2cccnc2c1O` (stereo not given), with 30.4% (active).

For `COc1ccc([C@@H]2[C@@H]3C(=O)N(C(C)(C)C)C(=O)[C@@H]3[C@]3(Cc4ccccc4)C(=O)N(c4ccc(Br)cc4)C(=O)N23)cc1`, the inhibition was 35.6% (active). For the molecule `C=CCn1c(CNc2ccc(C)cc2)nnc1SCC(=O)N/N=C/c1ccc(O)cc1O`, the inhibition was 35.6% (active). Turning to `COc1cccc(CNc2ncnc3ccc(-c4c(C)noc4C)cc23)c1`, the inhibition was 31% (active). In the case of `Cc1nnc(-c2ccccc2)c(=O)n1/N=C/c1c(O)ccc2ccccc12`, the inhibition was 30.7% (active).

Take `O=C(CN1CCCc2ccccc21)N/N=C/c1c(O)ccc2ccccc12`: the inhibition is 30.3% (active). With `O=C(CCCN1C(=O)/C(=C\c2cccs2)SC1=S)Nc1ccc(O)cc1`, the inhibition was 31.8% (active).

As to `Cc1nnnn1/C(=C\c1ccccc1)C(=O)OCC(=O)Nc1cccc(S(=O)(=O)N(C)C)c1`, the inhibition is 34% (active). As for `COc1cc(/C=C/c2ccc3cccc(O)c3n2)cc(OC)c1OC`, the inhibition is 27.2% (active). For `CCCCN(Cc1ccco1)C(=O)c1cc2c(=O)[nH]c3ccc(C)cc3c2s1`, the inhibition is 23.8% (active). For `O=C(Nc1ccccc1)C1=C[C@@H](C2CCCCC2)C[C@@H](OCc2ccc(CO)cc2)O1`, the inhibition is 24.1% (active). For the molecule `CN1CCN(C(c2ccc(C(F)(F)F)cc2)c2ccc3cccnc3c2O)CC1` (stereo not given), the inhibition is 27.9% (active). Consider `Oc1c(CN2CCCC2)cc(COCc2ccccc2)c2cccnc12`, for which the inhibition was 32.2% (active).

As for `CCOC(=O)c1sc(NC(=O)Nc2cccc(Cl)c2)cc1C`, the inhibition was 34.4% (active). On to `COc1cccc(/C=C2\SC(=S)N(CCC(=O)NCCc3ccc(O)cc3)C2=O)c1`, for which the inhibition was 35.4% (active). With `O=C(CCS(=O)(=O)c1ccc(F)cc1)Nc1nc(-c2ccncc2)cs1`, the inhibition is 34.2% (active).

With `Cc1nn2c(NCc3ccccn3)cc(C(C)C)nc2c1-c1ccccc1`, the inhibition was 28.7% (active). Turning to `Cc1cc(SC#N)cc(C)c1NC(=O)CCl`, the inhibition is 33.8% (active).

For the molecule `Oc1ccccc1C1CC(c2cccs2)=NC(c2ccc(Cl)cc2)N1` (stereo not given), the inhibition is 28.5% (active). As for `Cc1ccc2[nH]c(C(=O)N/N=C/c3ccccc3O)c(C)c2c1`, the inhibition is 25.3% (active). As to `COc1ccc(C)cc1NC(=O)c1ccccc1NS(=O)(=O)c1ccc(Cl)s1`, the inhibition was 32.4% (active).

On to `O=C(/C(N=Nc1cccc([N+](=O)[O-])c1)=C(/O)c1ccc(Br)cc1)C(F)(F)F`, for which the inhibition was 24.9% (active). Consider `CCN(CC)C(=O)C1CCCc2c1[nH]c1ccc(Cl)cc21` (stereo not given), for which the inhibition was 34.6% (active).

As for `Cc1[nH]c(N=Nc2ccccc2)nc1N=Nc1ccccc1`, the inhibition was 24.1% (active).

As to `COc1ccc(Cl)cc1NC(=O)c1nnn(CC(=O)Nc2ccc(OC)c(OC)c2)c1N`, the inhibition is 31.7% (active). For `Cc1conc1NC(c1cccs1)c1ccc2cccnc2c1O` (stereo not given), the inhibition was 31.8% (active). Consider `CC(=O)NC(c1cccc([N+](=O)[O-])c1)c1ccc2cccnc2c1O` (stereo not given), for which the inhibition was 23.7% (active). Take `COc1cccc(/C=N/NC(=O)c2c(C)nc3ccc(Br)cn23)c1O`: the inhibition was 32.3% (active). Regarding `N#Cc1c2ccc(O)cc2n2ccccc12`, the inhibition is 35.2% (active). `S=C(NNc1ccc2ccccc2c1)NC1CCCCC1`: the inhibition is 34.4% (active). `N#CC1=C(N)C(C#N)(C#N)C(c2cccnc2)C2CC(c3ccccc3)CC=C12` (stereo not given): the inhibition was 23.1% (active). As for `Cc1nc2ccccn2c1C(=O)/C=C/c1cccc([N+](=O)[O-])c1`, the inhibition is 27.6% (active).

On to `COc1ccc(/C=c2/sc3n(c2=O)C(c2ccccc2OC)C2=C(N=3)c3ccccc3CC2)cc1O` (stereo not given), for which the inhibition was 29.6% (active). Then `CC(=O)c1sc(NC(=O)C2(F)C(F)(F)C(F)(F)C(F)(F)C(F)(F)C2(F)F)nc1C`, with 28.7% (active).
